In PubChem BioAssay (EPA / NIEHS):
Values joined by “and” are separate entries in the source; they are usually repeats but may differ in a detail not shown here. Equal entries are not always repeated. Active and inactive are the calls of the source. Rule for the calls: active = hit-call score of the fitted dose curve at least 0.9, where 1 is the maximum; inactive = score below 0.9.

Tests used:
[1] = read-out: Tissue plasminogen activator (tPA), PLAT (gene 5327); test: BSK_BE3C_tPA: BioMAP Diversity Plus: BE3C Assay for Tissue plasminogen activator (tPA) Biomarker Activity (AID 2283041); conditions: primary human bronchial epithelial cells; actives raise or lower the signal
Procedure, shortened: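 Primary human bronchial epithelial cells in the BE3C system, exposed to compound for 24 h. tPA was quantified by ELISA; DMSO served as baseline, with gain or loss of signal fitted. Cytotoxicity checked in parallel cultures by SRB total-protein staining.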

[2] = read-out: Interleukin-8 (IL8), CXCL8 (gene 3576); test: BSK_CASM3C_IL8: BioMAP Diversity Plus: CASM3C Assay for Interleukin-8 (IL8) Biomarker Activity (AID 2283042); conditions: primary human coronary artery smooth muscle cells; actives raise or lower the signal;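 note: IL-8 protein level quantified by ELISA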
[3] = read-out: Human Leukocyte Antigen - DR isotype (HLADR), HLA-DRA (gene 3122); test: BSK_CASM3C_HLADR: BioMAP Diversity Plus: CASM3C Assay for Human Leukocyte Antigen - DR isotype (HLADR) Biomarker Activity (AID 2283043); conditions: primary human coronary artery smooth muscle cells; actives raise or lower the signal;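 note: cell-surface HLA-DR protein level quantified by ELISA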
[4] = read-out: Macrophage colony-stimulating factor (MCSF), CSF1 (gene 1435); test: BSK_CASM3C_MCSF: BioMAP Diversity Plus: CASM3C Assay for Macrophage colony-stimulating factor (MCSF) Biomarker Activity (AID 2283044); conditions: primary human coronary artery smooth muscle cells; actives raise or lower the signal;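 note: M-CSF protein amount quantified by ELISA after 24 h exposure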
[5] = read-out: Low-density lipoprotein receptor (LDLR), LDLR (gene 3949); test: BSK_CASM3C_LDLR: BioMAP Diversity Plus: CASM3C Assay for Low-density lipoprotein receptor (LDLR) Biomarker Activity (AID 2283045); conditions: primary human coronary artery smooth muscle cells; actives raise or lower the signal;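 note: LDLR protein level on the cell surface quantified by ELISA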
[6] = read-out: Monocyte Chemoattractant Protein-1 (MCP1), CCL2 (gene 6347); test: BSK_CASM3C_MCP1: BioMAP Diversity Plus: CASM3C Assay for Monocyte Chemoattractant Protein-1 (MCP1) Biomarker Activity (AID 2283046); conditions: primary human coronary artery smooth muscle cells; actives raise or lower the signal;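 note: MCP-1 level quantified by ELISA 24 h after dosing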
[7] = BSK_CASM3C_Proliferation: Cell Proliferation Assessment in the BioMAP Diversity Plus: CASM3C Assay (AID 2283047); conditions: primary human coronary artery smooth muscle cells;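 note: sulforhodamine B total protein stain as relative cell number at 560 nm; sub-confluent cells exposed 48 h before staining; fitted both ways against DMSO so gain or loss of cell number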
[8] = read-out: Monokine induced gamma interferon (MIG), CXCL9 (gene 4283); test: BSK_CASM3C_MIG: BioMAP Diversity Plus: CASM3C Assay for Monokine induced gamma interferon (MIG) Biomarker Activity (AID 2283048); conditions: primary human coronary artery smooth muscle cells; actives raise or lower the signal;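 note: MIG protein level measured by ELISA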
[9] = read-out: serum amyloid A (SAA), SAA1 (gene 6288); test: BSK_CASM3C_SAA: BioMAP Diversity Plus: CASM3C Assay for serum amyloid A (SAA) Biomarker Activity (AID 2283049); conditions: primary human coronary artery smooth muscle cells; actives raise or lower the signal;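 note: SAA protein level quantified by ELISA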
[10] = BSK_CASM3C_SRB: Viability Assessment in the BioMAP Diversity Plus: CASM3C Assay (AID 2283050); conditions: primary human coronary artery smooth muscle cells
[11] = read-out: Thrombomodulin, THBD (gene 7056); test: BSK_CASM3C_Thrombomodulin: BioMAP Diversity Plus: CASM3C Assay for Thrombomodulin Biomarker Activity (AID 2283051); conditions: primary human coronary artery smooth muscle cells; actives raise or lower the signal;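 note: thrombomodulin protein level measured by ELISA 24 h after dosing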
[12] = read-out: Tissue Factor, F3 (gene 2152); test: BSK_CASM3C_TissueFactor: BioMAP Diversity Plus: CASM3C Assay for Tissue Factor Biomarker Activity (AID 2283052); conditions: primary human coronary artery smooth muscle cells; actives raise or lower the signal;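 note: cell surface tissue factor protein level read by ELISA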
[13] = read-out: Interferon-gamma inducible Protein 10 (IP10), CXCL10 (gene 3627); test: BSK_hDFCGF_IP10: BioMAP Diversity Plus: hDFCGF Assay for Interferon-gamma inducible Protein 10 (IP10) Biomarker Activity (AID 2283053); conditions: primary human foreskin fibroblasts; actives raise or lower the signal
Procedure, shortened: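 Primary human foreskin fibroblasts exposed to chemicals for 24 h. IP-10 measured by ELISA; changes fitted bidirectionally against DMSO baseline.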

[14] = read-out: Urokinase-type plasminogen activator receptor (uPAR), PLAUR (gene 5329); test: BSK_CASM3C_uPAR: BioMAP Diversity Plus: CASM3C Assay for Urokinase-type plasminogen activator receptor (uPAR) Biomarker Activity (AID 2283054); conditions: primary human coronary artery smooth muscle cells; actives raise or lower the signal;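 note: cell-surface uPAR protein level quantified by ELISA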
[15] = read-out: Vascular cell adhesion molecule 1 (VCAM1), VCAM1 (gene 7412); test: BSK_CASM3C_VCAM1: BioMAP Diversity Plus: CASM3C Assay for Vascular cell adhesion molecule 1 (VCAM1) Biomarker Activity (AID 2283055); conditions: primary human coronary artery smooth muscle cells; actives raise or lower the signal;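 note: VCAM-1 protein level quantified by ELISA on the cells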
[16] = read-out: Collagen III, COL3A1 (gene 1281); test: BSK_hDFCGF_CollagenIII: BioMAP Diversity Plus: hDFCGF Assay for Collagen III Biomarker Activity (AID 2283056); conditions: primary human foreskin fibroblasts; actives raise or lower the signal
Procedure, shortened: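 ELISA read-out of collagen III from human skin fibroblast cultures sampled 24 h post-dosing. Values were derived by bidirectional fitting relative to the DMSO vehicle control.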

[17] = read-out: Epidermal growth factor receptor (EGFR), EGFR (gene 1956); test: BSK_hDFCGF_EGFR: BioMAP Diversity Plus: hDFCGF Assay for Epidermal growth factor receptor (EGFR) Biomarker Activity (AID 2283057); conditions: primary human foreskin fibroblasts; actives raise or lower the signal
Procedure, shortened: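 Primary human foreskin fibroblasts (hDFCGF system), sampled 24 h after dosing; EGFR quantified by ELISA. Bidirectional fit relative to DMSO baseline; SRB total-protein staining in parallel cultures for cytotoxicity.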

[18] = read-out: Interleukin-8 (IL8), CXCL8 (gene 3576); test: BSK_hDFCGF_IL8: BioMAP Diversity Plus: hDFCGF Assay for Interleukin-8 (IL8) Biomarker Activity (AID 2283058); conditions: primary human foreskin fibroblasts; actives raise or lower the signal
Procedure, shortened: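 Cells used are human skin primary fibroblasts. Chemical is added, cultures run 24 h, then IL-8 is quantified by ELISA, and gain or loss versus DMSO control is fitted in both directions.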

[19] = BSK_hDFCGF_Proliferation: Cell Proliferation Assessment in the BioMAP Diversity Plus: hDFCGF Assay (AID 2283059); conditions: primary human foreskin fibroblasts;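 note: curves fitted for both rise and fall of signal versus DMSO baseline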
Procedure, shortened: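 Primary human foreskin fibroblasts, sub-confluent; […]; 10% TCA fix, 0.1% SRB stain, A560 total protein. Gain/loss fitted bidirectionally vs DMSO control.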

[20] = read-out: Macrophage colony-stimulating factor (MCSF), CSF1 (gene 1435); test: BSK_hDFCGF_MCSF: BioMAP Diversity Plus: hDFCGF Assay for Macrophage colony-stimulating factor (MCSF) Biomarker Activity (AID 2283060); conditions: primary human foreskin fibroblasts; actives raise or lower the signal
Procedure, shortened: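 Primary human foreskin fibroblasts dosed with chemical; 24 h later, M-CSF quantified by ELISA; curves fitted in both directions vs DMSO negative control.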

Measured: AC50

OCCN1CCOCC1
inactive: [1] | [2] | [3] | [4] | [5] | [6] | [7] | [8] | [9] | [10] | [11] | [13] | [14] | [15] | [16] | [17] | [18] | [19] | [20]
active: [12] 2.22 µM

C=CC(=O)OCC(CO)(COC(=O)C=C)COC(=O)C=C
active: [2] 1.25 µM | [3] 0.567 µM | [4] 1.07 µM | [5] 1.31 µM | [6] 0.792 µM | [7] 0.302 µM | [8] 1.24 µM | [9] 5.46 µM | [10] 1.61 µM | [11] 4.58 µM | [12] 1.25 µM | [13] 0.016 µM | [14] 0.501 µM | [15] 0.206 µM | [16] 0.016 µM | [18] 3.97 µM | [19] 0.016 µM | [20] 0.0377 µM
inactive: [1] | [17]

CCCO[Si](OCCC)(OCCC)OCCC
active: [19] 31.1 µM and 25.8 µM
inactive: [1] | [2] | [3] | [4] | [5] | [6] | [7] | [8] | [9] | [10] | [11] | [12] | [13] | [14] | [15] | [16] | [17] | [18] | [20]

C#C[C@]1(O)CC[C@H]2[C@@H]3CCc4cc(O)ccc4[C@H]3CC[C@@]21C
active: [5] 29.2 µM | [6] 2.14 µM | [7] 7.37 µM | [9] 0.935 µM | [19] 7.35 µM
inactive: [1] | [2] | [3] | [4] | [8] | [10] | [11] | [12] | [13] | [14] | [15] | [16] | [17] | [18] | [20]

CC(C)(CO)CO
inactive: [1] | [2] | [3] | [4] | [5] | [6] | [7] | [8] | [9] | [10] | [11] | [12] | [13] | [14] | [15] | [16] | [17] | [18] | [19] | [20]

CCCCCCCCCC(=O)OCC
inactive: [11] | [13] | [17] | [18]
active: [1] 20 µM | [2] 37 µM | [3] 32.5 µM | [4] 31.4 µM | [5] 36.4 µM | [6] 31.9 µM | [7] 20 µM | [8] 31.5 µM | [9] 31.8 µM | [10] 33 µM | [12] 30.4 µM | [14] 31.1 µM | [15] 31.1 µM | [16] 31.5 µM | [19] 13.7 µM | [20] 30.2 µM

c1ccc(Sc2ccccc2)cc1
active: [1] 20 µM | [3] 20 µM | [4] 14.9 µM | [9] 20 µM | [10] 29.8 µM | [12] 20 µM | [13] 29.3 µM | [15] 20 µM | [16] 29.9 µM | [19] 29.6 µM | [20] 28.1 µM
inactive: [2] | [5] | [6] | [7] | [8] | [11] | [14] | [17] | [18]

CC=CC(=O)C1=C(C)C=CCC1(C)C
inactive: [1] | [2] | [3] | [4] | [5] | [6] | [7] | [8] | [9] | [10] | [11] | [12] | [13] | [14] | [15] | [16] | [17] | [18] | [19] | [20]

CC1(C)[C@H](C=C(Cl)Cl)[C@H]1C(=O)OCc1cccc(Oc2ccccc2)c1
inactive: [1] | [2] | [3] | [4] | [5] | [6] | [7] | [8] | [9] | [10] | [11] | [12] | [13] | [14] | [15] | [16] | [17] | [18] | [19] | [20]

c1ccc2c(c1)-c1ccc3ccc4cccc5cc-2c1c3c45
active: [20] 0.0865 µM
inactive: [1] | [2] | [3] | [4] | [5] | [6] | [7] | [8] | [9] | [10] | [11] | [12] | [13] | [14] | [15] | [16] | [17] | [18] | [19]

O=C(c1ccc(OCCN2CCCCC2)cc1)c1c(-c2ccc(O)cc2)sc2cc(O)ccc12
active: [1] 20 µM | [3] 26.1 µM | [5] 6.83 µM | [7] 23 µM | [10] 34.4 µM | [13] 32.2 µM | [14] 33.4 µM | [16] 14.8 µM | [17] 9.63 µM | [18] 33.7 µM | [19] 7.34 µM
inactive: [2] | [6] | [8] | [9] | [11] | [12] | [15]
